Assay outcomes (PubChem BioAssay)
TDP1 inh: blocks human tyrosyl-DNA phosphodiesterase 1. Q9NUW8. recombinant TDP1, AlphaScreen DNA substrate cleavage. Potency, µM (series often up to 130 µM), hits mostly inhibitors. 350,000 tested, 0.28% active. AID 485290; also: nearly all actives have a fitted effect of over 40% in size
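E. coli-derived human Tdp1, 1 nM final. Cpd preinc 15 min RT; substrate 15 nM final, 5 min RT; AS bead mix 10 ug/ml final, 10 min RT. Signal loss = tyrosine-FITC cleavage. No-enzyme wells = max signal.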
HP1b chromo inh: HP1-beta chromodomain-methylated histone interaction inhibition. P83916. AlphaScreen HP1-beta / biotin-H3K9me3 peptide binding. Potency, µM (doses to about 114 µM), usual class: inhibitors. 390,000 tested, 0.56% active; also: nearly all actives have a fitted effect of over 70% in size
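AlphaScreen: HP1-beta (50 nM) preformed 30 min with biotin-H3(1-18)K9me3 peptide (50 nM) in PBS pH 7.4, 0.01% Tween-20. Compound added for 30 min at RT, then streptavidin donor/nickel chelate acceptor beads (10 ug/mL) for 30 min.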
BAZ2B inh: BAZ2B (human) inhibition; Q9UIF8; 360,000 tested, 4.4% active; Potency, µM (titrated, usually from 114 µM), hits mostly inhibitors; AlphaScreen BAZ2B-H3K14Ac peptide displacement; also: nearly all actives have a fitted effect of over 60% in size
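Compounds, titrated to a top concentration of 110 uM, were incubated 30 min at room temperature with preformed BAZ2B/acetyl-K14 H3 peptide complex (50 nM each). Proximity signal was measured by AlphaScreen after 20 min with beads.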
JMJD2A Tudor: JMJD2A Tudor domain (human) inhibition; O75164; AlphaScreen JMJD2A-Tudor / H3K4me3 peptide binding; Potency, µM (titrated, usually from 114 µM), most hits filed as inhibitors; 390,000 tested, 4.4% active; AID 504339; also: nearly all actives have a fitted effect of over 50% in size
Sfp inh: Sfp phosphopantetheinyl transferase inhibition. Biochemical Sfp PPTase activity, qHTS. 310,000 tested, 3.5% active. Potency, µM, hits mostly inhibitors. Q9F4F7;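 also: the enzyme is Sfp with the accession as filed and its product quenches rhodamine fluorescence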
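Step 1, compound plus 15 nM Sfp-PPTase, 15 min, room temperature. Step 2, add rhodamine-CoA (5 uM) and BHQ-2-YbbR (12.5 uM). Step 3, read 525/598 nm fluorescence at 0 and 30 min.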
G9a inh: G9a (human) methyltransferase inhibition; G9a H3K9 monomethylation, AlphaScreen, 2 h; Potency, µM (highest dose often 102 µM), usual class: inhibitors; 350,000 tested, 8.8% active; AID 504332; also: nearly all actives have a fitted effect of over 75% in size
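Using a bead-based AlphaScreen, monomethylated H3K9 product from 2 h room-temperature reactions (G9a 20 nM, peptide 500 nM, SAM 20 uM) was detected with 0.5 ug/mL rabbit anti-H3K9me1 antibody.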
Large screens that a line does not name were inactive; ! = repeats disagree. Sampled rows, rich in hits. Any-hit rate of the full collection: about 12%. Calls follow the shape of the dose curve; as a rule, active = well fitted curve in the direction sought with a large enough effect; inconclusive = small, poorly fitted or top-dose-only effect, or another doubt; inactive = no such curve, though single readings can be large; an effect the other way counts as inactive or inconclusive.

CCn1c(=O)cc(OCC(=O)NCc2ccco2)c2ccccc21	TDP1 inh inconclusive, BAZ2B inh inconclusive, JMJD2A Tudor inconclusive, G9a inh inconclusive
COc1ccc(OC)c(C2C(C(=O)c3ccco3)=C(O)C(=O)N2Cc2cccnc2)c1 (configuration not stated)	BAZ2B inh inconclusive, G9a inh inconclusive
Cc1cc(C)cc(N2C(=O)CS(=O)(=O)C23C(=O)N(Cc2ccc(F)cc2)c2ccc(C)cc23)c1 (configuration not stated)	none (no result: Sfp inh)
CCCn1c2ccccc2c2cnn(CC(=O)N3CCN(c4ccccc4F)CC3)c(=O)c21	none (no result: Sfp inh)
COc1ccc(N2CCN(Cc3nc4ccsc4c(=O)[nH]3)CC2)cc1	BAZ2B inh inconclusive, JMJD2A Tudor 56µM, G9a inh inconclusive
COc1cccc2c(N/N=C/c3ccc(O)c(O)c3)cc(C)nc12	BAZ2B inh inconclusive, JMJD2A Tudor inconclusive, G9a inh 35.5µM
CCOC(=O)C1=C(N)N2C(=O)C(C)SC2=C(C(=O)OC)C1c1cccc(OC)c1 (configuration not stated)	none
COCCn1c(C)cc(O)c(C(c2ccc(OC)cc2)N2CCCCC2)c1=O (configuration not stated)	none (no result: Sfp inh)
COc1ccc(NC(=S)N(CCCN2CCC(C)CC2)Cc2cccs2)cc1Cl	Sfp inh 32µM, G9a inh inconclusive
O=C1CN(C(=S)Nc2ccccc2Cl)CCN1	Sfp inh 45µM, G9a inh 45µM
COc1cc(CN2CCN(C(=O)CC(C)C)CC2)c([N+](=O)[O-])cc1OC	HP1b chromo inh inconclusive, BAZ2B inh 45µM, JMJD2A Tudor 22µM, Sfp inh inconclusive, G9a inh 18µM (no result: TDP1 inh)
C#CCOCCOCCOCCNc1nc(N2CCN(C(=O)Cn3cc(CCO)nn3)CC2)nc(N2CCN(C(=O)[C@H](CCCCN)n3cc(CC(C)O)nn3)CC2)n1 (some centres not stated)	JMJD2A Tudor 89µM (no result: TDP1 inh, BAZ2B inh, Sfp inh, G9a inh)
Cc1ccc(C2(C)NC(=O)N(CC(=O)Nc3ccccc3N3CCCCC3)C2=O)cc1 (configuration not stated)	none (no result: Sfp inh)
CCn1c(=O)cc(OCC(=O)NCc2ccc(C)o2)c2ccccc21	Sfp inh 31.6µM, G9a inh inconclusive
COc1ccc(NC(=S)N(CCCN2CCCC2)Cc2cccn2Cc2ccc(Cl)cc2)cc1Cl	BAZ2B inh 28µM, JMJD2A Tudor inconclusive, Sfp inh 79µM, G9a inh 28µM
O=C(Nc1ccccc1N1CCCC1)c1ccco1	G9a inh 50µM
CC1=NN(C(N)=S)C(=O)C1N=Nc1cccc(C(=O)O)c1 (configuration not stated)	JMJD2A Tudor 4µM, Sfp inh 45µM, G9a inh 0.71µM
C[C@H]1Cc2c(COc3ccccc3)nc3c(c2CO1)CN(C(=O)Cc1cccs1)CC3	none (no result: HP1b chromo inh, BAZ2B inh, JMJD2A Tudor, G9a inh)
CCOC(=O)/C=C(C)/C=C/C=C(C)/C=C/c1c(C)cc(OC)c(C)c1C	none (no result: TDP1 inh, HP1b chromo inh, BAZ2B inh, JMJD2A Tudor)
C[n+]1ccccc1C1CCCC/C1=N\NC(N)=S (configuration not stated)	HP1b chromo inh inconclusive, BAZ2B inh inconclusive, JMJD2A Tudor 22µM, G9a inh 16µM
CN(C)S(=O)(=O)c1ccc(N2CCCC2)c(C(=O)Nc2ccccc2F)c1	G9a inh inconclusive (no result: Sfp inh)
CC(C)COc1cccc(C(=O)NC(=S)NCc2cccnc2)c1	JMJD2A Tudor inconclusive, G9a inh 45µM
O=C(c1nc(-c2ccccc2)n(-c2ccccc2)n1)N1CCN(S(=O)(=O)c2ccccc2)CC1	BAZ2B inh inconclusive, JMJD2A Tudor 70.8µM, G9a inh inconclusive
COc1ccc(-n2c(=S)[nH]c3cc(C(=O)N4CCN(c5ccccc5)CC4)ccc3c2=O)cc1	none
CCOC(=O)CNC(=O)O[C@@H]1C(=O)c2ccc(OC)cc2O[C@H]1c1ccc2c(c1)OCO2	none (no result: HP1b chromo inh, BAZ2B inh, JMJD2A Tudor, G9a inh)
O=C(c1ccc(Cl)nc1)c1cccs1	none (no result: TDP1 inh)
COC(=O)C(C)N1C(=O)S/C(=C\c2cc(C)n(-c3ccccn3)c2C)C1=O (configuration not stated)	BAZ2B inh inconclusive, JMJD2A Tudor inconclusive, G9a inh 56.2µM
COc1cccc(-c2csc(NC(C)=O)n2)c1	G9a inh 10µM
COc1ccc(C2C(C(C)=O)=C(O)C(=O)N2C)c(OC)c1 (configuration not stated)	JMJD2A Tudor inconclusive, G9a inh 44.7µM
Cc1cc2nc(/N=C(\N)NC(=O)N3c4ccccc4Sc4ccccc43)nc(C)c2cc1C	G9a inh 50µM
CC(=O)Nc1ccc(S(=O)(=O)NCCc2cn3nc(C)c(C)nc3n2)cc1	G9a inh 8.9µM
CSc1nc(Nc2ccc(Cl)cc2)c(C#N)c(=O)[nH]1	none (no result: TDP1 inh)
c1ccc(CNc2ccc3c(c2)ncn3C2CCCCC2)nc1	BAZ2B inh 20µM, JMJD2A Tudor 25.1µM, G9a inh 7.94µM
COc1ccc(-c2nc(NC(C)=O)sc2-c2ccc(OC)cc2)cc1	G9a inh inconclusive
Cc1cccc(N2N=C(C(=O)Nc3ccc(Cl)c(S(=O)(=O)N4CCOCC4)c3)CCC2=O)c1	G9a inh inconclusive (no result: Sfp inh)
CCNC(=O)CCSc1nnc(-c2ccncc2)o1	none
Cn1c(-n2cccc2)c(-c2c(-c3ccc(F)cc3)[nH]c3c2c(=O)[nH]c(=O)n3C)c(=O)[nH]c1=O	none (no result: Sfp inh)
CCOc1ccccc1C(=O)Nc1cc(Cl)ccc1O	none
CCN(CC)CCCNC(=O)c1ccc(N2CCCCC2)c(NS(=O)(=O)c2ccc(C)cc2)c1	BAZ2B inh inconclusive, Sfp inh inconclusive, G9a inh 79µM
Cc1ccc(CNC(=O)c2ccc3c(=O)n(CCCN4CCCC4=O)c(=S)[nH]c3c2)cc1	G9a inh inconclusive (no result: TDP1 inh)
CCCCN1C(=O)C(NC(C)=O)c2ccccc21 (configuration not stated)	Sfp inh inconclusive, G9a inh 22.4µM
COC(=O)[C@@]1(Cc2ccc(OC)cc2)[C@H]2c3cc(C(=O)N(C)C)n(CCc4c[nH]c5ccc(O)cc45)c3C[C@H]2CN1C(=O)c1ccccc1	none (no result: HP1b chromo inh, BAZ2B inh, JMJD2A Tudor, G9a inh)
Cc1nc(-c2coc3cc(C)c(N=O)c(O)c3/c2=N\N)cs1	BAZ2B inh inconclusive, Sfp inh inconclusive, G9a inh 50µM
COc1ccccc1CCNC(=O)CCSc1nc(-c2ccco2)cc(C(F)(F)F)n1	Sfp inh 56µM
O=C1CCN(C(=O)Nc2cccc(Cl)c2)N1	JMJD2A Tudor 20µM, G9a inh 10µM
C=CCN1C(=O)/C(=C\c2ccc(OC(=O)c3ccco3)c(OC)c2)SC1=S	BAZ2B inh 10µM, JMJD2A Tudor inconclusive, G9a inh 14.1µM
COC(=O)/C=C1/SC(=NC(=O)c2ccccc2)NC1=O	JMJD2A Tudor inconclusive, Sfp inh 28µM, G9a inh 22µM
C[C@@]12CCC[C@H]1C1CC[C@H]3C[C@H](O)CC[C@]3(C)C1CC2 (some centres not stated)	none (no result: HP1b chromo inh, BAZ2B inh, JMJD2A Tudor)
OC(CN1CCCCCC1)CN(c1ccccc1)c1ccccc1 (configuration not stated)	none
CN(c1ccccc1)S(=O)(=O)c1cccc(NC(=O)c2nn(C)c(=O)c3ccccc23)c1	none (no result: Sfp inh)
O=C(c1ccccc1)c1ccc(OCC(O)CNC2CCCc3ccccc32)cc1 (configuration not stated)	HP1b chromo inh inconclusive, BAZ2B inh 50µM, JMJD2A Tudor 10µM, G9a inh 10µM
NC(=O)CC[C@@H]1NC(=O)[C@@H]2CCCN2C(=O)c2cc([N+](=O)[O-])cc(I)c2NCCCC[C@@H](C(=O)NC(CC(=O)O)C(N)=O)NC1=O (some centres not stated)	G9a inh 56µM
